According to PubChem BioAssay AID1571 (National Center for Advancing Translational Sciences (NCATS), 2009):
Records with an inconclusive call do not appear. Calls of active or inactive are those of the source. The call rests on the fitted dose curve; in most records, active means well fitted curve in the direction sought with a large enough effect; inconclusive means small, poorly fitted or top-dose-only effect, or effect the other way; inactive means flat fitted curve, though single readings scatter.

Assay: Total Fluorescence Confirmation Counterscreen for Inhibitors of the Interaction of Thyroid Hormone Receptor and Steroid Receptor Coregulator 2, Fluorescein Fluoroprobe
Conditions: TRbeta/SRC2-fluorescein mix, total fluorescence interference; series mostly up to 92.2 µM
Source text: NIH Molecular Libraries Probe Production Network [MLPCN] NIH Chemical Genomics Center [NCGC] MLPCN Grant: DK058080 Assay Provider: R. Kip Guy, St. Jude Children's Research Hospital NCGC Assay Overview: Thyroid receptor (TR) regulates many homeostatic processes including basal metabolism, cardiovascular function, body weight, and lipid trafficking. TR modulators are potential therapeutics for obesity and hyperlipidemias but current thyroid analogs have undesirable side effects, particularly cardiac stimulation. To identify inhibitors that specifically prevent the interaction of TR with the steroid receptor coregulator 2 (SRC2), a fluorescence polarization assay was screened (Arnold et al., 2006). This assay detects interaction of the ligand-binding domain of human TRbeta with a fluorescein labeled SRC2 peptide, corresponding to a 20 amino acid region of the nuclear receptor interaction domain. Total fluorescence (555 nm excitation and 632 nm emission) was measured to identify potential fluorescent and light absorbing compounds. Such compounds may be artifacts that interfere with the fluorescence polarization assay. This assay is a confirmation assay for AID 1479. Arnold, L. A.; Estebanez-Perpina, E.; Togashi, M.; Shelat, A.; Ocasio, C. A.; McReynolds, A. C.; Nguyen, P.; Baxter, J. D.; Fletterick, R. J.; Webb, P.; Guy, R. K. A high-throughput screening method to identify small molecule inhibitors of thyroid hormone receptor coactivator binding. Sci STKE 2006, p 13.
NCGC Assay Protocol Summary: For screening, 5 uL/well 0.6 uM TRbeta and 20 nM SRC2 Fluorescein in protein buffer (20mM Tris hydrochloride, 100mM NaCl, 10% glycerol, 1mM EDTA, 0.01% NP-40, 1mM DTT, 1uM T3 and 5% DMSO) was dispensed into black solid 1536-well plates (Grenier) using a solenoid-based dispenser. Following transfer of 23 nL compound or DMSO vehicle by a pin tool, the plates were centrifuged 15 s at 1000 RPM and incubated 5 hr at ambient temperature. The plates were read by an Envision (Perkin Elmer) to detect fluorescence polarization of SRC2 Fluorescein (480 nm excitation and 535 nm emission). Data were normalized to unbound (all components except TRbeta) and bound SRC2 Fluorescein controls. Total fluorescence (TF) was calculated as follows: TF = S + 2P where S and P are fluorescence readings in the parallel and perpendicular channels, respectively. In this assay, we provide % activity data for each concentration as well as potencies for the active compounds.

Row | Compound | outcome
1 | CCn1nc(-c2cccs2)nc2c(=O)n(C)c(=O)nc1-2 | inactive
2 | CN1CC[C@@]2(C)c3cc(O)ccc3N(C)C2O1 (stereo not given in full) | inactive
3 | O=C(O)CC1OCC=C2CN3CCC45C6=CC(=O)C(=O)C([N+](=O)[O-])=C6NC4C1C2CC35 (stereo not given) | inactive
4 | Cc1[nH]n(-c2ccccc2)c(=O)c1C(c1ccc([N+](=O)[O-])cc1)c1c(C)[nH]n(-c2ccccc2)c1=O | inactive
5 | COP(=S)(OC)Oc1ccc([N+](=O)[O-])cc1 | inactive
